Screening results: PubChem BioAssay, several laboratories
GDH-TPI counter: GDH-TPI coupling enzyme inhibitors, primary screen, artefact control for M. tuberculosis FBA inhibitor project, biochemical, absorbance, full deck. inhibition, % at 4.8 µM. GDH-TPI coupled enzyme counterscreen, NADH absorbance. AID 588335, 2011. 360,000 tested, 1.2% active; in the data active = inhibition above about 30%;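 also: 0% = DMSO wells and 100% = wells lacking the enzyme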
FadD28 FP inh: inhibitors of FadD28 bisubstrate probe binding, primary screen, biochemical, fluorescence polarization, single point; inhibition, % at 12.5 µM; 360,000 tested, 0.22% active; AID 588549, 2011; in the data active = inhibition above about 8.5%, passing the limit was not always enough; inconclusive = no clear call, values can overlap the other calls
Mtb UGM inh: M. tuberculosis UGM enzyme inhibitors, primary screen, biochemical, fluorescence polarization, single point; UDP-galactopyranose mutase (Mycobacterium tuberculosis (strain ATCC 25618 / H37Rv)), …; inhibition, % at 10 µM; 320,000 tested, 0.06% active; purified UGM, fluorescence polarization probe displacement; in the data active = inhibition above about 10%, passing the limit was not always enough; inconclusive = no clear call, values can overlap the other calls
FBA Mtb inh: Mtb FBA enzyme inhibitors, primary screen, biochemical, fluorescence, strain H37Rv; Fructose-bisphosphate aldolase (Mycobacterium tuberculosis (strain ATCC 25618 / H37Rv)), …; purified M. tuberculosis FBA, fluorescence read-out; inhibition, % at 1 µM; 360,000 tested, 2.3% active; in the data active = inhibition above about 27%;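 also: 0% = vehicle and 100% = reference inhibitor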
Target sequence (P9WQA3 whole entry, looked up): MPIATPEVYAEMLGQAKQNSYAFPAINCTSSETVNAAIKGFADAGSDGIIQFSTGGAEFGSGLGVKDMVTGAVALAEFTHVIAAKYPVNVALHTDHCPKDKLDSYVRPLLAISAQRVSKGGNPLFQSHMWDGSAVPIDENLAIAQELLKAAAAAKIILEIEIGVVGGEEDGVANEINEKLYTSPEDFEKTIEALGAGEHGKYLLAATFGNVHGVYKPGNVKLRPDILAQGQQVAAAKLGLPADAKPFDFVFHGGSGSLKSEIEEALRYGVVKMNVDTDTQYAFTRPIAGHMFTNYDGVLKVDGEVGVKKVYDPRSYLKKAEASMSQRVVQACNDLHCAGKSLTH
Rv3671c protease: Rv3671c serine protease inhibitors, primary screen, biochemical, fluorescence polarization, M. tuberculosis H37Rv; 320,000 tested, 0.048% active; inhibition, % at 5.96 µM; in the data active = inhibition above about 38%;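 also: extracellular domain of Rv3671c used as enzyme; 0% = enzyme with DMSO and 100% = no enzyme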
Mtb betalactam: beta-lactam sensitization of Mtb H37Rv, H37Rv | AID 434955, 2010 | inhibition, % at 25 µM | M. tuberculosis H37Rv growth with meropenem, percent inhibition | 330,000 tested, 0.27% active; call rule not given here;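 also: growth measured after seven days incubation then overnight dye step; 0% = bacteria only wells and 100% = bacteria with antibiotic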
The depositor's hits bear a star. Only some compounds are listed: those with a hit (about 3.7% of all), similar ones and a draw of the others.

`Cc1ccc(NC(=O)C2CCCN(S(=O)(=O)c3c(C)noc3/C=C/N(C)C)C2)cc1F` (configuration not stated) gave GDH-TPI counter 40*, FadD28 FP inh 0, Mtb UGM inh 3, FBA Mtb inh 0, Rv3671c protease -45 and Mtb betalactam 7.
Screening COc1ccc(C2CC(=O)C3=C(C2)Nc2ccccc2NC3c2coc3ccccc3c2=O)cc1OC (configuration not stated) returned GDH-TPI counter 40*, FadD28 FP inh 0, Mtb UGM inh 0, FBA Mtb inh 2, Rv3671c protease 2 and Mtb betalactam -11.
CC(=O)c1ccc(-c2ccc(C(=O)NCC3CCCO3)o2)cc1 (configuration not stated) was read as GDH-TPI counter 17, FadD28 FP inh -3, FBA Mtb inh active, Rv3671c protease 1 and Mtb betalactam -2.
`CCC(C)/C(C)=N/NC(=O)C1COc2ccccc2O1` (configuration not stated) gave GDH-TPI counter 3, FadD28 FP inh -4, Mtb UGM inh 1, FBA Mtb inh 1, Rv3671c protease 6 and Mtb betalactam 4.
Screening CN1OC[C@@H]2CN(C(=O)CCc3ccccc3)[C@H](c3cccc(-c4ccc(C#N)cc4)c3)C[C@@H]21 returned GDH-TPI counter -6, FadD28 FP inh -4 and FBA Mtb inh 0.
For c1ccc(Cn2ccc(-c3cnc(-c4ccccc4)s3)n2)cc1 the results were GDH-TPI counter 18, FadD28 FP inh -3, Mtb UGM inh -2, FBA Mtb inh 182*, Rv3671c protease -9 and Mtb betalactam 73.
Screening CN1CCN(Cc2c(O)ccc3cc(Br)ccc23)CC1 returned Mtb UGM inh 0, Rv3671c protease -10 and Mtb betalactam -3.
`COc1ccccc1-n1c(N)c(C(=O)NCC2CCCO2)c2nc3ccccc3nc21` (configuration not stated) gave GDH-TPI counter -2, FadD28 FP inh 1, Mtb UGM inh 4, FBA Mtb inh 113*, Rv3671c protease 0 and Mtb betalactam 2.
Screening C=CCOC1COC2C(OCC=C)COC12 (configuration not stated) returned GDH-TPI counter 10, FadD28 FP inh 1 and FBA Mtb inh -1.
C[C@@H]1CN([C@@H](C)CO)C(=O)c2cc(Br)cnc2O[C@@H]1CN(C)S(=O)(=O)c1ccc(F)cc1 was read as GDH-TPI counter 14, FadD28 FP inh 0 and FBA Mtb inh 1.
For COCCNC(=O)/C(C#N)=C/c1cc(C)n(-c2ccc(C)cc2)c1C the results were GDH-TPI counter 31*, FadD28 FP inh 1, Mtb UGM inh 1, FBA Mtb inh 6, Rv3671c protease 1 and Mtb betalactam -1.
For CCc1cccc2c(C(=O)CSc3nncn3-c3ccc(OC)cc3)c[nH]c12 the results were GDH-TPI counter 13, FadD28 FP inh 14*, Mtb UGM inh 0, FBA Mtb inh -4, Rv3671c protease -6 and Mtb betalactam 9.
O=C1OCCN1C(=O)[C@H]1[C@H](c2ccc(Cl)cc2)C(c2ccc(F)cc2)=NN1c1ccc(Br)cc1 was read as GDH-TPI counter 31*, FadD28 FP inh -1 and FBA Mtb inh 55*.
For Cc1c(C(=O)N2CCC3(CC2)OCCO3)sc2ncnc(N(C)c3ccccc3)c12 the results were GDH-TPI counter 20, FadD28 FP inh 0, Mtb UGM inh 0, FBA Mtb inh 1, Rv3671c protease 5 and Mtb betalactam 17.
For Cc1ccccc1NC(=O)C1CC(Cl)=CCC1C(=O)O (configuration not stated) the results were GDH-TPI counter -5, FadD28 FP inh 0, Mtb UGM inh 1, FBA Mtb inh -1, Rv3671c protease -2 and Mtb betalactam 1.
Screening Cc1ccccc1C(=O)OCCN1CCOCC1 returned GDH-TPI counter 7, FadD28 FP inh -4, Mtb UGM inh -1, FBA Mtb inh 0, Rv3671c protease -4 and Mtb betalactam 0.
COc1ccc(-c2cc3nnc(-c4ccccc4)nc3s2)cc1 was read as GDH-TPI counter 3, FadD28 FP inh 1, Mtb UGM inh -3, FBA Mtb inh 9, Rv3671c protease 2 and Mtb betalactam 6.
For CCOC(=O)CSc1nc2sc3c(c2c(=O)n1-c1ccc(OC)cc1)CCN(C)C3 the results were GDH-TPI counter 25, FadD28 FP inh -2, Mtb UGM inh 1, FBA Mtb inh 2 and Mtb betalactam 19.
For CCOC(=O)c1c(NC(=O)c2c(N)n(CCCOC)c3nc4ccccc4nc23)sc2c1CCCC2 the results were GDH-TPI counter 1, FadD28 FP inh -3, Mtb UGM inh -3, FBA Mtb inh -3, Rv3671c protease 6 and Mtb betalactam 2.
`Oc1cccc2cc3cccc(O)c3c(O)c12` gave GDH-TPI counter 5, FadD28 FP inh -7, Mtb UGM inh 1, FBA Mtb inh -3, Rv3671c protease 38* and Mtb betalactam 3.
COc1ccc(CC(=O)N/N=C/c2ccc(-c3cccc(C(=O)O)c3)o2)cc1OC was read as GDH-TPI counter 75*, FadD28 FP inh 1, Mtb UGM inh -1, FBA Mtb inh 5, Rv3671c protease -6 and Mtb betalactam -2.
For CCOc1ccc(NCc2cccn2-c2nnc(N3CCC(C(=O)NCCCN4CC(C)CC(C)C4)CC3)s2)cc1 (configuration not stated) the results were GDH-TPI counter -3, FadD28 FP inh -3, Mtb UGM inh 4, FBA Mtb inh 0, Rv3671c protease -2 and Mtb betalactam 94.
For COc1ccc2sc(-c3ccc(S(C)(=O)=O)cc3)c(C#CCO)c2c1 the results were GDH-TPI counter 34*, FadD28 FP inh -5, Mtb UGM inh -2, FBA Mtb inh 21, Rv3671c protease -26 and Mtb betalactam 2.
For CC(C)(C(=O)N1CCC1(C)C(=O)NS(=O)(=O)c1ccc(C#N)cc1)c1ccccc1 (configuration not stated) the results were GDH-TPI counter 1, FadD28 FP inh 0 and FBA Mtb inh 0.
`CSc1ccc(/C=C/C(=O)N2CCN(c3ccccn3)CC2)cc1` gave GDH-TPI counter 32*, FadD28 FP inh -1, Mtb UGM inh 1, FBA Mtb inh 5, Rv3671c protease -3 and Mtb betalactam 46.
For S=c1[nH]ncn1/N=C/c1ccccc1 the results were GDH-TPI counter -8, FadD28 FP inh -3, Mtb UGM inh 1, FBA Mtb inh 9, Rv3671c protease 1 and Mtb betalactam -7.
Screening CC1CC(=O)NN=C1c1ccc(N(C)C)c([N+](=O)[O-])c1 (configuration not stated) returned GDH-TPI counter 37*, FadD28 FP inh -2, Mtb UGM inh 1, FBA Mtb inh -5, Rv3671c protease -2 and Mtb betalactam -10.
